Records with an inconclusive call do not appear. Calls of active or inactive are those of the source. Unless noted, calls come from the whole dose curve; as a rule, active = well fitted curve in either direction with a large enough effect (not every such curve was filed as active); inconclusive = small, poorly fitted or top-dose-only effect, or another doubt; inactive = flat fitted curve, though single readings scatter.
Assays:
[1] = target: Lysosomal acid glucosylceramidase (Homo sapiens) (UniProt P04062); assay: Glucocerebrosidase-p2 (AID 348; in the data active = potency below about 10 µM; note: potency is the fitted concentration of half-maximal effect); settings: purified GBA, blue fluorogenic substrate, 40 min
Sequence of Lysosomal acid glucosylceramidase (Homo sapiens) (P04062 whole entry, looked up): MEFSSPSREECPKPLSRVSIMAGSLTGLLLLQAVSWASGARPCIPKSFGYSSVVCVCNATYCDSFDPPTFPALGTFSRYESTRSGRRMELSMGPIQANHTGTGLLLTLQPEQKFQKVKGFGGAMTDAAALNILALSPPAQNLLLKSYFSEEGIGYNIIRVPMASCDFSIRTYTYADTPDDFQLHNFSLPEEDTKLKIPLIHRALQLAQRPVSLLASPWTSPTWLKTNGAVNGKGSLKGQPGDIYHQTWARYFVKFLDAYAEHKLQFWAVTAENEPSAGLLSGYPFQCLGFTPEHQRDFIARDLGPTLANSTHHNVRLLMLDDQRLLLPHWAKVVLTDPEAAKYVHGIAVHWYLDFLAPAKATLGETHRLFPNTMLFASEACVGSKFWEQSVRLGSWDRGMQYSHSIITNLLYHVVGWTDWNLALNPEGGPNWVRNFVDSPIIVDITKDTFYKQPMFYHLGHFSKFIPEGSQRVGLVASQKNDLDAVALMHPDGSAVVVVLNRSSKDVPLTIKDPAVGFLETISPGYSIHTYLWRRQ
Outline: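 Compounds titrated from 0.6 nM upwards against 0.2 nM enzyme in pH 5.9 citric acid/KH2PO4, taurocholate, tween-20; blue fluorogenic substrate 80 uM, 40 min room temperature, stopped and read Ex 365/Em 440 for AC50.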

[2] = AP1 Signaling Pathway (AID 357); settings: ME-180 AP-1-bla reporter, EGF-induced, beta-lactamase ratio, 5 h; at 7.69 µM (top of the series) unless noted;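 note: ME-180 reporter cells stimulated with EGF at its EC50 level; % is set by controls: 0 for no effect and ±100 for the full control effect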
Outline: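 A ratiometric CCF4 readout (405 nm excitation; 460 and 530 nm emission) quantified AP-1-driven beta-lactamase in ME-180 cells after 5 h with compound and EC50 EGF; AC50 values were derived for activators and inhibitors.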

[3] = target: Cytochrome P450 1A2 (Homo sapiens) (UniProt P05177); assay: p450-cyp1a2 (AID 410; calls by dose curve; note: potency is the fitted concentration of half-maximal effect;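 for activity change, negative = inhibition: -100% = full effect of reference inhibitor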); settings: recombinant CYP1A2, luciferin-ME demethylation, luminescence; series mostly up to 57 µM
Sequence of Cytochrome P450 1A2 (Homo sapiens) (P05177 whole entry, looked up): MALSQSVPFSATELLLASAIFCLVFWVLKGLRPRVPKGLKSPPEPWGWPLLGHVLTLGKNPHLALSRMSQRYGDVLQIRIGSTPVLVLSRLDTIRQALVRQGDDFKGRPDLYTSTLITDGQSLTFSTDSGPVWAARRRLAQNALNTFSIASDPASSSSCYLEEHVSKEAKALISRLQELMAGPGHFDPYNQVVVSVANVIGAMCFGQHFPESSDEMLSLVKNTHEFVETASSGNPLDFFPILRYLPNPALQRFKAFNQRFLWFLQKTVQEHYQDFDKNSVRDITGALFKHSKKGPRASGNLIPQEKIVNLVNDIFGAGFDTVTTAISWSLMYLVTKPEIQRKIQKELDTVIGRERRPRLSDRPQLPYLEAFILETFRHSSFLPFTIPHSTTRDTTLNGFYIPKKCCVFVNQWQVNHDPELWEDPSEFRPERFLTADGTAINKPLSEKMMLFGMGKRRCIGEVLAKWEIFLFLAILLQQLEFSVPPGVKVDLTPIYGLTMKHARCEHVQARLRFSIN
Outline: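 20nM CYP1A2 with 100uM Luciferin-ME (at Km) in 100mM KPO4; compound preincubated 10 min, NADPH regeneration added, 60 min at room temperature. Luciferin quantified by luminescence after detection reagent; normalized to 57 uM furafylline.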

[4] = Stat Signaling Pathway (AID 446); settings: ME-180 SIE beta-lactamase reporter, IL-6 stimulated, 5 h; at 7.69 µM (top of the series) unless noted;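 note: ME-180 cervical cancer cells given 40 pM IL-6 alongside compound; SIE-controlled beta-lactamase reporter measured as 460/530 nm FRET emission ratio; % is set by controls: 0 for no effect and ±100 for the full control effect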
Outline: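 Reporter line: ME-180 cervical carcinoma, SIE-beta-lactamase. Treatment: compound with 40 pM IL-6, 5 hrs, 37 C, in low-serum OPTI-MEM with 10 mM HEPES pH 7.3. Detection: 460/530 nm fluorescence.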

[5] = target: Glucocorticoid receptor (Homo sapiens) (UniProt P04150); assay: GR-EFC Redistribution (AID 451; calls by dose curve; note: potency is the fitted concentration of half-maximal effect); settings: CHO-K1 GR-EFC translocation, beta-gal luminescence, 2 h
Sequence of Glucocorticoid receptor (Homo sapiens) (P04150 whole entry, looked up, the tested form may be a part): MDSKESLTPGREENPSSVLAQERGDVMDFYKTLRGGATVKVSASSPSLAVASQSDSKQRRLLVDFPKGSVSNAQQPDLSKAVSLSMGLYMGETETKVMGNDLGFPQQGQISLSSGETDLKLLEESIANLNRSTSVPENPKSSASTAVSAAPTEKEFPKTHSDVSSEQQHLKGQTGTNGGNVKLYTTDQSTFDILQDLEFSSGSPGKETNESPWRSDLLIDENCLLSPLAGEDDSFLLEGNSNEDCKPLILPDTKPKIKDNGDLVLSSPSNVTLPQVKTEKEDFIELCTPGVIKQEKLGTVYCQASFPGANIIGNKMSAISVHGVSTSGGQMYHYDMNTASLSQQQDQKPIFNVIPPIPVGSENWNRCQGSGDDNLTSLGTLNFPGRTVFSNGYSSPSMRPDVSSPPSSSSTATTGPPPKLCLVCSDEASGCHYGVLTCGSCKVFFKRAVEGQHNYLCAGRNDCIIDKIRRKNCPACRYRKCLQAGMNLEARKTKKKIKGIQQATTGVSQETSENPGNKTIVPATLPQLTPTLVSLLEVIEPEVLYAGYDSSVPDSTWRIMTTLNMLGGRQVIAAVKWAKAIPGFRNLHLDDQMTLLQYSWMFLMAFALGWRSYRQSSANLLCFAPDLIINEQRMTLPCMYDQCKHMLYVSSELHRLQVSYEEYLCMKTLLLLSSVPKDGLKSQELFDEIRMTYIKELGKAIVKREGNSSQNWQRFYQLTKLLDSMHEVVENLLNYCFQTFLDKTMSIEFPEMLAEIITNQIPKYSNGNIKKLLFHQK
Outline: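 CHO-K1 cells expressing nuclear EA and GR-ED fragments of b-gal; compounds titrated up to 46 uM final, 2 h at 37 C. GR nuclear translocation read as complemented b-gal luminescence after 1 h RT detection.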

[6] = target: Mitogen-activated protein kinase 10 (Mus musculus) (UniProt Q61831); assay: JNK3 AlphaScreen Assay (AID 530); settings: JNK3 lysate, c-Jun phosphorylation; series mostly up to 57.1 µM;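 note: kinase came from lysate of stimulated human HepG2 cells; signal reports phosphorylation of biotinylated GST-cJun 1-79 at Ser73 with 10 µM ATP; % is set by controls: 0 for no effect and ±100 for the full control effect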
Outline: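 Pre-activated (IL-1β/TNFα) JNK3 in HepG2 lysates phosphorylates biotin-GST-cJun(1-79), 10 uM ATP; anti-phospho-cJun(Ser73) AlphaScreen read at room temperature, pH 7.6 Tris buffer. Compounds pre-incubated 15 min as titrations.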

[7] = target: 3',5'-cyclic-AMP phosphodiesterase 4B (Homo sapiens) (UniProt Q07343); assay: qHTS Assay for Inhibitors of PDE-IV (AID 607; active = well fitted activation curve with a large enough effect in the main read-out, with a control signal flat, not every such curve was filed as active; note: % of control where 0% means no effect); settings: HEK293 ACTOne CNG channel cells, membrane potential fluorescence; series mostly up to 22.9 µM
Sequence of 3',5'-cyclic-AMP phosphodiesterase 4B (Homo sapiens) (Q07343 whole entry, looked up): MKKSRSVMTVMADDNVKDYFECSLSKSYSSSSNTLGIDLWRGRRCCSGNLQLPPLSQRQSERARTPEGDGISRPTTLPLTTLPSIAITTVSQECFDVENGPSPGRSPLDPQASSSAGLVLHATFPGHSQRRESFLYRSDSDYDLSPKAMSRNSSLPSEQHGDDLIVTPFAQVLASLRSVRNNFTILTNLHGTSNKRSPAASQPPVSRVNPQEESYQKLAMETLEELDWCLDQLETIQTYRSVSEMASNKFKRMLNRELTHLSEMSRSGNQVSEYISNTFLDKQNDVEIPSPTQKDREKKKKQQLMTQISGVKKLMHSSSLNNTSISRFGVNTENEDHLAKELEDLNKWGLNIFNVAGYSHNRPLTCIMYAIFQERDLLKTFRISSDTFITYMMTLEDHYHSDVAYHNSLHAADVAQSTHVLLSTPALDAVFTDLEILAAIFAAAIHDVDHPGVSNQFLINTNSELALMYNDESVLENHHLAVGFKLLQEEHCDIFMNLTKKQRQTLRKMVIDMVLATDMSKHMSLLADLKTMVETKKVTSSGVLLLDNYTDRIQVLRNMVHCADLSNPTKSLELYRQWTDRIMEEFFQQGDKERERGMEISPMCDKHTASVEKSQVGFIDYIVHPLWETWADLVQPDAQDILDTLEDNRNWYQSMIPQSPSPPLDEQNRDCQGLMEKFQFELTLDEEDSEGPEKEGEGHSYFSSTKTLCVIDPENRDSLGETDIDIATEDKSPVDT
Outline: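 Cell-based read-out of cAMP via a modified cyclic nucleotide-gated channel and membrane potential dye (535/590 nm) in HEK293 cells expressing PDE4 endogenously. Compounds tested up to 22.9 uM final; 100 uM RO 20-1724 reference.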

[8] = target: Cytochrome P450 3A4 (Homo sapiens) (UniProt P08684); assay: qHTS Assay for Activators of Cytochrome P450 3A4 (AID 885; active = well fitted curve in the direction sought with a large enough effect; an effect the other way counts as inactive or inconclusive; note: nearly all actives have a fitted effect of over 65% in size); settings: recombinant CYP3A4, Luciferin-PPXE luminescence, 60 min; series mostly up to 57.1 µM
Sequence of Cytochrome P450 3A4 (Homo sapiens) (P08684 whole entry, looked up): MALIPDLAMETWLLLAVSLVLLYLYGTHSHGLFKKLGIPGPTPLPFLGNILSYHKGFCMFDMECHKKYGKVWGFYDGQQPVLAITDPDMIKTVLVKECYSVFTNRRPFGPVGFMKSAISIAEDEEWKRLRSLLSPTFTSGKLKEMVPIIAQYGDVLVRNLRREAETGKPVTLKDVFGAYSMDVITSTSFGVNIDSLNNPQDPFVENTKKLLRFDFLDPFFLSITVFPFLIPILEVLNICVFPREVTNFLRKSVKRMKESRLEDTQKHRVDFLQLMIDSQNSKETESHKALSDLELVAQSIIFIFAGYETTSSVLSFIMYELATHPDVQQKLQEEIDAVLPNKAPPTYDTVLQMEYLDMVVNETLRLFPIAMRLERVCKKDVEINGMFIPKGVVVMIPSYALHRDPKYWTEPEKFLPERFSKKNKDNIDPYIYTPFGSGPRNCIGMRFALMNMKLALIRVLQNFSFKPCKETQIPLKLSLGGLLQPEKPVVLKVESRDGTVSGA
Outline: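 Signal was normalized against complete inhibition by 57 uM ketoconazole. The reaction used 20nM CYP3A4 with 25uM Luciferin-PPXE, 10-min compound preincubation and a 60-min NADPH-supported step at RT.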

[9] = qHTS Assay for Identification of Small Molecule Agonists for Hypoxia Response Element Signaling Pathway (AID 914; active = well fitted activation curve with a large enough effect in the signal ratio, with a control signal flat, not every such curve was filed as active; the % refers to the signal ratio; note: potency is the fitted concentration of half-maximal effect; for activation: % of control where 0% means no effect); settings: ME-180 (cervical carcinoma) HRE-bla reporter, beta-lactamase ratio, CoCl2, 17 h; activation: stronger effect = higher value
Outline: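 HRE-bla ME-180 cells, overnight plating in Opti-MEM with 0.5% dialyzed FBS; cpd titration + EC50 CoCl2, 17 h, 37 degrees Celsius; CCF4 2.5 h RT; 460/530 nm ratio; AC50.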

[10] = qHTS Assay for Lipid Storage Modulators (AID 1519; calls by dose curve); settings: Drosophila S3 cells, BODIPY lipid droplet/cell ratio, laser cytometry, cells loaded with oleic acid; for activity change, negative = inhibition: at 57.5 µM (top of the series)
Outline: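 Cells seeded at 5,000 per well were treated with compounds over a concentration series and loaded with oleic acid (400 uM, as added). Lipid droplet fluorescence (488 nm excitation, 500-530 nm channel) was read by laser-scanning cytometry and normalized to 20 uM Triacsin C.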

[11] = Primary qHTS for small molecule stabilizers of the endoplasmic reticulum resident proteome: Secreted ER Calcium Modulated Protein (SERCaMP) assay (AID 1508630; active = well fitted curve in the direction sought with a large enough effect; an effect the other way counts as inactive or inconclusive; note: % is set by controls: 0 for no effect and ±100 for the full control effect); settings: SH-SY5Y GLuc-SERCaMP (Gaussia luciferase released on ER calcium loss) secretion, thapsigargin, luminescence; series mostly up to 38.4 µM
Outline: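 GLuc-SERCaMP-expressing SH-SY5Y cells, pretreated 16 h with compound, are challenged with thapsigargin to empty ER calcium stores; after 4 h, coelenterazine is added directly to the medium and luminescence is imaged.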

[12] = target: Cytochrome P450 2D6 (Homo sapiens) (UniProt P10635); assay: qHTS Assay for Inhibitors and Substrates of Cytochrome P450 2D6 (AID 891; active = well fitted curve in the direction sought with a large enough effect; an effect the other way counts as inactive or inconclusive; note: potency is the fitted concentration of half-maximal effect; nearly all actives have a fitted effect of over 60% in size); settings: recombinant CYP2D6, luciferin-ME EGE luminescence; series mostly up to 57.1 µM
Sequence of Cytochrome P450 2D6 (Homo sapiens) (P10635 whole entry, looked up): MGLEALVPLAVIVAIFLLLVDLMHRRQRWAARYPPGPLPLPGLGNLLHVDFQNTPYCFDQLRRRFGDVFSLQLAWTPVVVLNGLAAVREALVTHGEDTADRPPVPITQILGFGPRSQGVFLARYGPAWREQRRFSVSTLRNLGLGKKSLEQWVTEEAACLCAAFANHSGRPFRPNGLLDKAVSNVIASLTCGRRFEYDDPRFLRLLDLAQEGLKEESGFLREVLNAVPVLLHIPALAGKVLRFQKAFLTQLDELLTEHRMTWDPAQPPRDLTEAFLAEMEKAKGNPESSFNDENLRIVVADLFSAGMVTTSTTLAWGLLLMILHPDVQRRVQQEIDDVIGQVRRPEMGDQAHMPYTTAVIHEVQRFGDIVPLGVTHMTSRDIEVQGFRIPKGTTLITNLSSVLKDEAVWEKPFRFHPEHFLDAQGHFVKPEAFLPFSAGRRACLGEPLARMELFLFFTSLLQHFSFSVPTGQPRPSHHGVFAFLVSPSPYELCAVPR
Outline: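 Human CYP2D6 (5 nM) with 30 uM Luciferin-ME EGE (at Km) in 100 mM KPO4, compound preincubated 10 min, then NADPH regeneration system for 60 min at room temperature. Luciferin read by luminescence; normalized to 1.43 uM quinidine.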

[13] = target: Glucocorticoid receptor (Homo sapiens) (UniProt P04150); assay: GR-GFP Redistribution (AID 450;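 active = compounds whose dose series gives a full or clear partial fitted curve of increased nuclear translocation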; note: potency is the fitted concentration of half-maximal effect); settings: U2OS GR-GFP nuclear translocation, laser cytometry, 2 h
[14] = target: Cytochrome P450 2C19 (Homo sapiens) (UniProt P33261); assay: qHTS Assay for Inhibitors and Substrates of Cytochrome P450 2C19 (AID 899; active = well fitted curve in the direction sought with a large enough effect; an effect the other way counts as inactive or inconclusive; note: potency is the fitted concentration of half-maximal effect; nearly all actives have a fitted effect of over 60% in size); settings: recombinant CYP2C19, luciferin-H EGE luminescence; series mostly up to 57.1 µM
Sequence of Cytochrome P450 2C19 (Homo sapiens) (P33261 whole entry, looked up): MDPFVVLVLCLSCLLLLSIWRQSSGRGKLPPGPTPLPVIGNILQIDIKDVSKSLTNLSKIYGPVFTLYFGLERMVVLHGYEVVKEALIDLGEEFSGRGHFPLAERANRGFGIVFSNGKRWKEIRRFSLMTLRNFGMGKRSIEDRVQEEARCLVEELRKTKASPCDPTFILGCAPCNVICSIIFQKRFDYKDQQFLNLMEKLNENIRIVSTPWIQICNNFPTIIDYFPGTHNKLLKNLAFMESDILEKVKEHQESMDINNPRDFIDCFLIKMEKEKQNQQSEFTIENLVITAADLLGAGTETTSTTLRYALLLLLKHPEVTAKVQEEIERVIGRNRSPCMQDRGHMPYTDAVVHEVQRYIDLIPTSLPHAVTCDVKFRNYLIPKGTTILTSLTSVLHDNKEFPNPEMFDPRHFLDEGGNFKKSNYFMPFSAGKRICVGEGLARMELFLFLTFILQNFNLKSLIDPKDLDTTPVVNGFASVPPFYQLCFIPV
Outline: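 5 nM human CYP2C19 with 10uM Luciferin-H EGE (at KM) in 50mM KPO4, compound preincubated 10 min at 37C, then NADPH regeneration for 60 min at 37C. Luciferin read by luminescence after detection reagent; normalized to 57uM ketoconazole as full inhibition.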

[15] = Confirmation and Secondary Assay for Modulators of Hemoglobin Beta Chain Splicing at IVS2 654 locus (AID 910; active = well fitted curve in the direction sought with a large enough effect; an effect the other way counts as inactive or inconclusive;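 note: HeLa cells stably carrying EGFP split by mutant beta-globin IVS2-654 intron; % of control where 0% means no effect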); settings: HeLa EGFP-654 splicing reporter, GFP fluorescence, 48 h; series mostly up to 38.3 µM
Outline: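 HeLa cells stably expressing EGFP interrupted by β-globin IVS2-654 intron, seeded overnight in Opti-MEM/2% FCS, then treated 2 days at 37 °C. Restored splicing read as total peak GFP intensity per well by laser scanning cytometry (488 nm excitation, 500–520 nm emission); 500 nM antisense PNA as control.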

[16] = Confirmation and Secondary Assay for Modulators of Hemoglobin Beta Chain Splicing at IVS2 705 locus (AID 930; active = well fitted curve in the direction sought with a large enough effect; an effect the other way counts as inactive or inconclusive;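 note: HeLa cells stably expressing the EGFP-705 splicing reporter; GFP fluorescence per well restored by corrected splicing of the IVS2-705 intron in EGFP; % of control where 0% means no effect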); settings: HeLa EGFP-705 splicing reporter, GFP fluorescence, 48 h; series mostly up to 38.3 µM
Outline: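 Read-out: total peak GFP fluorescence per well (488 nm excitation, 500-520 nm emission) by laser-scanning cytometry. Cells: HeLa EGFP-705 splicing reporter, 2 days compound exposure in Optimem/2% FCS.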

[17] = target: Cytochrome P450 3A4 (Homo sapiens) (UniProt P08684); assay: qHTS Assay for Inhibitors and Substrates of Cytochrome P450 3A4 (AID 884; active = well fitted curve in the direction sought with a large enough effect; an effect the other way counts as inactive or inconclusive; note: % is set by controls: 0 for no effect and ±100 for the full control effect; nearly all actives have a fitted effect of over 50% in size); settings: recombinant CYP3A4, Luciferin-PPXE luminescence; series mostly up to 57.1 µM
Outline: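 20 nM human CYP3A4 with 25 uM Luciferin-PPXE (at KM) in 200 mM KPO4, preincubated 10 min with compound; NADPH regeneration started a 60 min RT reaction. Luciferin detected by luminescence, normalized to 57 uM ketoconazole as full inhibition.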

[18] = NFAT Signaling Pathway (AID 444); settings: Jurkat NFAT-bla M1, carbachol, beta-lactamase ratio, 5 h; at 7.69 µM (top of the series) unless noted
Outline: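 Jurkat cells with NFAT-driven β-lactamase reporter and co-expressed M1 receptor, stimulated with carbachol (final 1 uM, ~EC50), compound titration, 5 h at 37 °C. CCF4 loaded 1 h at RT; 460/530 nm ratio gave %activity and AC50.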

[19] = target: Ubiquitin carboxyl-terminal hydrolase 1 (Homo sapiens) (UniProt O94782); assay: Inhibitors of USP1/UAF1: Pilot qHTS (AID 504865; active = well fitted curve in the direction sought with a large enough effect; an effect the other way counts as inactive or inconclusive;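 note: rhodamine fluorescence freed from ubiquitin-rhodamine substrate followed over time; top concentration of the series differs between compounds; % is set by controls: 0 for no effect and ±100 for the full control effect; nearly all actives have a fitted effect of over 35% in size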); settings: purified USP1/UAF1, Ub-rhodamine cleavage fluorescence; series mostly up to 54.9 µM
Sequence of Ubiquitin carboxyl-terminal hydrolase 1 (Homo sapiens) (O94782 whole entry, looked up): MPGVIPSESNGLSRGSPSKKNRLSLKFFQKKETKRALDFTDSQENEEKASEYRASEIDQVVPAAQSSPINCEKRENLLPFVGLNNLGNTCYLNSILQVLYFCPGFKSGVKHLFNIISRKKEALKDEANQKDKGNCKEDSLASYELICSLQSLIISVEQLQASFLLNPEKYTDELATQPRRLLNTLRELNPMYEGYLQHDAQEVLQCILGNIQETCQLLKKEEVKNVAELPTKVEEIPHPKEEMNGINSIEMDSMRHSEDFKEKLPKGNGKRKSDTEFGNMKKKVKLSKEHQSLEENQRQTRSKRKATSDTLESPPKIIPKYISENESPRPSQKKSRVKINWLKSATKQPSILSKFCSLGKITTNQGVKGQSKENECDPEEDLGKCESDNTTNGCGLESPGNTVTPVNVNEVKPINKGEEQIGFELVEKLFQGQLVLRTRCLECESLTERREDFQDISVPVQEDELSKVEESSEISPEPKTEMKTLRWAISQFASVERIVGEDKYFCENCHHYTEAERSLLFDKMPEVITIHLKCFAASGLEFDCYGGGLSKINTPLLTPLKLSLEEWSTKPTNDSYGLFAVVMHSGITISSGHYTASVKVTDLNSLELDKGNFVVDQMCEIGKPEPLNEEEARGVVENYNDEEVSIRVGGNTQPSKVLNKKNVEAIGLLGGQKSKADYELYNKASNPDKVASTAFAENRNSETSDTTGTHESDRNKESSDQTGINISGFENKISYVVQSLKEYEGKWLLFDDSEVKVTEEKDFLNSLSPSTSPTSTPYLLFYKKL
Outline: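 1nM USP1/UAF1 + cpd, 15 min RT; start w/ Ub-Rho 150nM final; kinetic FL 480/540 nm, 6 reads q60 s. Buffer 50mM HEPES pH 7.8, 0.5mM EDTA, 1mM TCEP, 0.01% Tween-20, 0.1 mg/ml BSA.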

[20] = measured here: cell count channel max response
[21] = measured here: lipid channel max response

Cc1noc(C)c1C(=O)N1CCC2(CCN(Cc3ccncc3)CC2)CC1
0.0469%: max response [10, 20]
9.36%: max response [10, 21]
inactive: Potency [1] > 11.4 µM | activity change, negative = inhibition [2] 5.66% | Potency [3] | activity, negative = inhibition [4] -5.26% | Potency [5] > 46 µM | Potency [6] | Potency [7] | Potency [8] | activation [9] 14.4% | activity change, negative = inhibition [10] 4.47% | outcome [11]

O=C(c1cccc(F)c1)N1CCC2(CC1)CN(Cc1ccccc1)C2
inactive: Potency [1] > 11.4 µM | activity change, negative = inhibition [2] 0.919% | Potency [3] | activity, negative = inhibition [4] 0.079% | Potency [5] > 46 µM | Potency [6] | Potency [7] | activity change, negative = inhibition [10] -1.4% | outcome [11]
-4.23%: max response [10, 21]
active: Potency [12] 5.01 µM
-5.75%: max response [10, 20]

Cc1noc(C)c1-c1ccc2ncnc(NCc3ccccc3)c2c1
-2.04%: max response [10, 21]
active: Potency [3] 3.16 µM | Potency [14] 7.94 µM | Potency [9] 3.16 µM
-0.875%: max response [10, 20]
inactive: Potency [1] > 11.4 µM | activity change, negative = inhibition [2] 21.4% | Potency [13] > 46 µM | Potency [5] > 46 µM | Potency [6] | Potency [8] | Potency [15] | outcome [16] | activity change, negative = inhibition [10] -0.127% | outcome [11]

CC(C)CN1CCC2(CC1)CCN(C(=O)c1cccc(F)c1)CC2
inactive: Potency [1] > 11.4 µM | activity change, negative = inhibition [2] -11.3% | Potency [3] | activity, negative = inhibition [4] 0.382% | Potency [5] > 46 µM | Potency [6] | Potency [7] | activity change, negative = inhibition [10] 0.839% | outcome [11]
active: Potency [12] 5.01 µM
1.53%: max response [10, 20]
2.51%: max response [10, 21]

COc1ccccc1CN1CCC2(CCNCC2)CC1
active: Potency [12] 0.0316 µM
-0.266%: max response [10, 21]
1.08%: max response [10, 20]
inactive: Potency [1] > 11.4 µM | activity change, negative = inhibition [2] -18.9% | Potency [3] | activity, negative = inhibition [4] 6.24% | Potency [5] > 46 µM | Potency [6] | Potency [7] | activity change, negative = inhibition [10] -2.64% | outcome [11]

COc1ccccc1CN1CCCC2(CCN(C(C)=O)CC2)C1
active: Potency [3] 25.1 µM | Potency [12] 3.16 µM
7.93%: max response [10, 20]
inactive: Potency [1] > 11.4 µM | activity change, negative = inhibition [2] 0.608% | activity, negative = inhibition [4] 9.98% | Potency [5] > 46 µM | Potency [6] | Potency [7] | activity change, negative = inhibition [10] 0.567% | outcome [11]
13%: max response [10, 21]

N#Cc1ccc(CN2CC3(CCN(C(=O)c4cccc(F)c4)CC3)C2)cc1
3.31%: max response [10, 21]
active: Potency [3] 3.98 µM | Potency [14] 2 µM
2.82%: max response [10, 20]
inactive: Potency [1] > 11.4 µM | activity change, negative = inhibition [2] 20.2% | activity, negative = inhibition [4] -1.68% | Potency [5] > 46 µM | Potency [7] | Potency [17] | activity change, negative = inhibition [10] -2.25% | outcome [11]

O=C(Oc1ccccc1)N1CCC2(CCCN(c3ccccn3)C2)CC1
inactive: Potency [1] > 11.4 µM | activity change, negative = inhibition [2] -14.7% | activity, negative = inhibition [4] 2.71% | Potency [5] > 46 µM | Potency [6] | Potency [7] | Potency [8] | activity change, negative = inhibition [10] 1.87% | outcome [11]
-15.5%: max response [10, 20]
-9.96%: max response [10, 21]
active: Potency [3] 20 µM | Potency [14] 7.94 µM

COc1ccc(CNc2ncncc2-c2ccccc2Cl)c(OC)c1
inactive: Potency [1] > 11.4 µM | activity change, negative = inhibition [2] -16.1% | activity change, negative = inhibition [18] -7% | activity, negative = inhibition [4] 15.1% | Potency [13] > 46 µM | Potency [5] > 46 µM | Potency [6] | Potency [7] | Potency [15] | outcome [16] | activity change, negative = inhibition [10] 5.27% | Potency [19] | outcome [11]
2.12%: max response [10, 21]
-5%: max response [10, 20]

COc1ccccc1CN1CC[C@@]2(CCCN(C(=O)c3cnccn3)C2)C1
17.4%: max response [10, 21]
12.1%: max response [10, 20]
inactive: Potency [1] > 11.4 µM | activity change, negative = inhibition [2] -0.652% | activity change, negative = inhibition [18] 0.87% | activity, negative = inhibition [4] 9.03% | Potency [5] > 46 µM | Potency [6] | Potency [7] | activity change, negative = inhibition [10] 3.53% | outcome [11]

From PubChem BioAssay (NCATS)
